Laboratory results reported in PubChem BioAssay AID1159580 (chemical genetic matrix, 2015).
Out of some 5,500 compounds screened, about 2,000 (36%) were called active. Inconclusive results (about 18%) are left out. No stated cut-off is given here; in the data, active means normalized growth mostly below about 0.91 (no sharp cut-off); inconclusive means no clear call, values can overlap the other calls; inactive means mostly above about 0.92. Some of the results follow.

Experiment: chemical genetic growth profiling, strain panel (AID 1159580);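 further: tested at 20 µM; growth read once vehicle control cultures reached saturation at 30 °C; 1 = growth at the plate median or of vehicle wells; lower values mean less growth of the strain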
Settings: growth OD

Measured: normalized growth

C/C=C/c1ccc2c(c1)OCO2
inactive: S. cerevisiae deletion strains, locus YJR075W, strain HOC1, active compounds read low 1.01 | S. cerevisiae deletion strains, locus YKL009W, strain mrt4, active compounds read low 1.02 | S. cerevisiae deletion strains, locus YKL068W, active compounds read low 1 | S. cerevisiae deletion strains, locus YKL085W, strain MDH1 (second series), active compounds read low 1.01 | S. cerevisiae deletion strains, locus YKL085W, strain MDH1, active compounds read low 1.01 | S. cerevisiae deletion strains, locus YKL160W, strain elf1, active compounds read low 1 | S. cerevisiae deletion strains, locus YKL190W, strain CNB1, active compounds read low 1.01 | S. cerevisiae deletion strains, locus YKR001C, strain vps1, active compounds read low 1.05 | S. cerevisiae deletion strains, locus YKR026C, strain gcn3, active compounds read low 0.997 | S. cerevisiae deletion strains, locus YKR091W, strain srl3, active compounds read low 1.01 | S. cerevisiae deletion strains, locus YLL001W, strain dnm1, active compounds read low 1.01 | S. cerevisiae deletion strains, locus YLL026W, active compounds read low 1.02 | S. cerevisiae deletion strains, locus YLL041C, strain sdh2, active compounds read low 1.02 | S. cerevisiae deletion strains, locus YLR027C, strain aat2, active compounds read low 1.02 | S. cerevisiae deletion strains, locus YLR039C, strain RIC1, active compounds read low 1.07 | S. cerevisiae deletion strains, locus YLR058C, strain SHM2, active compounds read low 1.01 | S. cerevisiae deletion strains, locus YLR102C, strain apc9, active compounds read low 1.01 | S. cerevisiae deletion strains, locus YLR113W, strain HOG1, active compounds read low 0.976 | S. cerevisiae deletion strains, locus YLR221C, strain rsa3, active compounds read low 0.994 | S. cerevisiae deletion strains, locus YLR258W, strain gsy2, active compounds read low 1.02 | S. cerevisiae deletion strains, locus YLR262C, strain YPT6 (second series), active compounds read low 1 | S. cerevisiae deletion strains, locus YLR262C, strain YPT6, active compounds read low 1.05 | S. cerevisiae deletion strains, locus YLR268W, strain sec22, active compounds read low 1.04 | S. cerevisiae deletion strains, locus YLR320W, strain mms22, active compounds read low 1.01 | S. cerevisiae deletion strains, locus YLR330W, strain CHS5, active compounds read low 1.02 | S. cerevisiae deletion strains, locus YLR342W, strain FKS1 (second series), active compounds read low 1.03 | S. cerevisiae deletion strains, locus YLR342W, strain FKS1, active compounds read low 1.02 | S. cerevisiae deletion strains, locus YLR357W, strain rsc2, active compounds read low 1.03 | S. cerevisiae deletion strains, locus YLR370C, strain arc18, active compounds read low 1.02 | S. cerevisiae deletion strains, locus YLR371W, strain rom2, active compounds read low 1.01 | S. cerevisiae deletion strains, locus YLR384C, strain iki3, active compounds read low 1.03 | S. cerevisiae deletion strains, locus YLR418C, strain cdc73, active compounds read low 1 | S. cerevisiae deletion strains, locus YML016C, strain PPZ1, active compounds read low 1.01 | S. cerevisiae deletion strains, locus YML032C, strain rad52, active compounds read low 0.996 | S. cerevisiae deletion strains, locus YML120C, strain ndi1, active compounds read low 1.03 | S. cerevisiae deletion strains, locus YML124C, strain tub3, active compounds read low 1 | S. cerevisiae deletion strains, locus YMR058W, strain fet3, active compounds read low 1.02 | S. cerevisiae deletion strains, locus YMR078C, strain ctf18, active compounds read low 1.01 | S. cerevisiae deletion strains, locus YMR125W, strain sto1, active compounds read low 1.03 | S. cerevisiae deletion strains, locus YMR129W, active compounds read low 1.02 | S. cerevisiae deletion strains, locus YMR205C, strain PFK2, active compounds read low 1.02 | S. cerevisiae deletion strains, locus YMR223W, strain ubp8, active compounds read low 0.99 | S. cerevisiae deletion strains, locus YMR231W, strain pep5, active compounds read low 1.02 | S. cerevisiae deletion strains, locus YMR263W, strain SAP30, active compounds read low 1.01 | S. cerevisiae deletion strains, locus YMR307W, strain GAS1, active compounds read low 0.986 | S. cerevisiae deletion strains, locus YNL067W, strain RPL9B, active compounds read low 1.01 | S. cerevisiae deletion strains, locus YNL071W, strain lat1, active compounds read low 1.02 | S. cerevisiae deletion strains, locus YNL153C, strain GIM3, active compounds read low 1.03 | S. cerevisiae deletion strains, locus YNL183C, strain NPR1, active compounds read low 0.948 | S. cerevisiae deletion strains, locus YNL209W, strain ssb2, active compounds read low 1.02 | S. cerevisiae deletion strains, locus YNL233W, strain BNI4, active compounds read low 1.02 | S. cerevisiae deletion strains, locus YNL248C, strain rpa49, active compounds read low 0.998 | S. cerevisiae deletion strains, locus YNL250W, strain rad50, active compounds read low 1.01 | S. cerevisiae deletion strains, locus YNL271C, strain bni1, active compounds read low 1.01 | S. cerevisiae deletion strains, locus YNL298W, strain CLA4, active compounds read low 1.01 | S. cerevisiae deletion strains, locus YNL307C, strain MCK1, active compounds read low 1.02 | S. cerevisiae deletion strains, locus YNL322C, strain KRE1 (second series), active compounds read low 1.02 | S. cerevisiae deletion strains, locus YNL322C, strain KRE1, active compounds read low 1.01 | S. cerevisiae deletion strains, locus YNR049C, strain mso1, active compounds read low 1.02 | S. cerevisiae deletion strains, locus YNR052C, strain pop2, active compounds read low 0.996 | S. cerevisiae deletion strains, locus YOL006C, strain TOP1, active compounds read low 1.16 | S. cerevisiae deletion strains, locus YOL012C, strain htz1 1.12 | S. cerevisiae deletion strains, locus YOL147C, strain pex11, active compounds read low 1 | S. cerevisiae deletion strains, locus YOR001W, strain rrp6, active compounds read low 1.01 | S. cerevisiae deletion strains, locus YOR061W, strain CKA2, active compounds read low 1.01 | S. cerevisiae deletion strains, locus YOR069W, strain VPS5, active compounds read low 1.01 | S. cerevisiae deletion strains, locus YOR070C, strain gyp1, active compounds read low 1.02 | S. cerevisiae deletion strains, locus YOR080W, strain dia2, active compounds read low 1.03 | S. cerevisiae deletion strains, locus YOR083W, strain WHI5, active compounds read low 0.993 | S. cerevisiae deletion strains, locus YOR106W, strain vam3, active compounds read low 1.01 | S. cerevisiae deletion strains, locus YOR136W, strain idh2, active compounds read low 0.999 | S. cerevisiae deletion strains, locus YOR144C, strain elg1, active compounds read low 0.998 | S. cerevisiae deletion strains, locus YOR184W, strain ser1, active compounds read low 0.994 | S. cerevisiae deletion strains, locus YOR231W, strain MKK1, active compounds read low 0.959 | S. cerevisiae deletion strains, locus YOR265W, strain rbl2, active compounds read low 1.02 | S. cerevisiae deletion strains, locus YOR270C, strain vph1, active compounds read low 1.03 | S. cerevisiae deletion strains, locus YOR290C, strain snf2, active compounds read low 0.999 | S. cerevisiae deletion strains, locus YOR316C, strain cot1, active compounds read low 1.01 | S. cerevisiae deletion strains, locus YPL051W, strain arl3, active compounds read low 1.01 | S. cerevisiae deletion strains, locus YPL055C, strain LGE1, active compounds read low 1.03 | S. cerevisiae deletion strains, locus YPL078C, strain atp4, active compounds read low 1.01 | S. cerevisiae deletion strains, locus YPL106C, strain sse1, active compounds read low 1 | S. cerevisiae deletion strains, locus YPL240C, strain hsp82, active compounds read low 1.02 | S. cerevisiae deletion strains, locus YPL241C, strain CIN2, active compounds read low 1.01 | S. cerevisiae deletion strains, locus YPL256C, strain CLN2, active compounds read low 0.962 | S. cerevisiae deletion strains, locus YPR119W, strain clb2, active compounds read low 1.01 | S. cerevisiae deletion strains, locus YPR141C, strain kar3, active compounds read low 1.01 | S. cerevisiae deletion strains, locus YPR163C, strain tif3, active compounds read low 1 | S. cerevisiae deletion strains, locus YPR167C, strain met16, active compounds read low 1.02 | S. cerevisiae deletion strains, strain wtn01, active compounds read low 1.06 | S. cerevisiae strains, strain wild type, active compounds read low 1.01
